Reference: PubChem BioAssay AID2391 (Southern Research Specialized Biocontainment Screening …, 2010)
The whole screen tested about 310,000 compounds, of which about 410 (0.13%) were called active. Another 2% or so got no clear call; they are omitted. How the calls were made is not given here. The list is a sample of the results. Measured potencies and affinities stand elsewhere.

Test: inhibition of RSV-induced cytopathic effect – HEp-2 cells, primary 10 µM value included (AID 2391)
Details: at 10 µM, stronger effect = higher value

CPE inhibition, inactive:
CCCOc1ccc(CN(C(=O)c2cccc(OC)c2)C2CCS(=O)(=O)C2)cc1 (stereo unspecified) 0.38%
CC(O)CNc1nc2ccccc2n1CC(=O)NCC(F)(F)F (stereo unspecified) 0.4%
O=C(Oc1ccc(C(=S)N2CCOCC2)cc1)c1ccc([N+](=O)[O-])cc1[N+](=O)[O-] 1.71%
O=C(COc1ccc(F)cc1Cl)Nc1ccc(S(=O)(=O)Nc2nccs2)cc1 -1.6%
CC(C)(C)c1cc(CNC2CS(=O)(=O)C[C@@H]2O)cc(C(C)(C)C)c1O (stereo partly specified) 0.68%
Cc1cc(Nc2cccc(Cl)c2)c2ccccc2n1 11%
COC(=O)c1cccc(Nc2nc3ccccc3nc2C)c1 7.1%
CCOc1ccc(-c2c(C(=O)N/N=C/C3CC=CCC3)nnn2-c2nonc2N)cc1 (stereo unspecified) 0.26%
CC1=NOC2(C1)N(C)c1ccccc1C2(C)C (stereo unspecified) -0.95%
CN1c2ccccc2C(C)(C)C12CC(c1ccc(Cl)c(S(=O)(=O)N3CCCC3)c1)=NO2 (stereo unspecified) 3.21%
CCN(CC)S(=O)(=O)c1ccc(C2=NOC3(C2)N(C)c2ccccc2C3(C)C)cc1 (stereo unspecified) 49.6%
CN1c2ccccc2C(C)(C)C12CC(CCl)=NO2 (stereo unspecified) 0.62%
COC(=O)COc1ccc(S(=O)(=O)NCc2ccc3c(c2)OCO3)cc1C 1.14%
CCCC[C@@H]1CNCCN1CCc1cccc2ccccc12 -0.31%
Cc1cccc(NS(=O)(=O)c2ccc(C(=O)NCC3CCCO3)cc2)c1C (stereo unspecified) 2.28%
CN(C)c1nc(C(N)=O)nc(N2CCOCC2)n1 0.62%
Cc1cc(C)n(CCCNC(=O)CN(C)S(=O)(=O)c2ccc(Cl)cc2)n1 -0.89%
Cc1ccc(-c2nc(CSCC(=O)N3CCCC3)c(C)o2)cc1 20.2%
Cc1oc(-c2ccccc2Cl)nc1CSCC(=O)O 2.04%
CC(=O)c1ccc(Nc2nc(=O)c3cccnc3s2)cc1 -0.53%
O=c1nc(Nc2ccc(OCc3ccccc3)cc2)sc2ncccc12 43.1%
CC(=O)c1cccc(Nc2nc(=O)c3cccnc3s2)c1 -1.05%
Cc1ccc(Nc2nc(=O)c3cccnc3s2)cc1 4.1%
O=C(O)CSc1nnc(COc2ccc(Br)cc2)n1-c1ccccc1 1.47%
COC(=O)c1sccc1S(=O)(=O)N1CCCC(N(C)CCc2ccccn2)C1 (stereo unspecified) -0.75%
O=C1c2ccccc2C(=O)N1CCCCN(C(=O)c1cccc([N+](=O)[O-])c1)c1ccc(Cl)cc1 60.5%
Cc1ccc(N(CCCCN2C(=O)c3ccccc3C2=O)C(=O)c2ccc(Cl)s2)cc1 44.1%
O=C(c1cc2ccccc2oc1=O)N(c1ccc(Cl)cc1)C1C=CS(=O)(=O)C1 (stereo unspecified) 1.15%
O=C1c2ccccc2C(=O)N1CCCCN(C(=O)c1ccc(Cl)s1)c1ccc(Cl)cc1 42.2%
O=C1c2ccccc2C(=O)N1CCCCN(C(=O)c1cc([N+](=O)[O-])cc([N+](=O)[O-])c1)c1ccc(Cl)cc1 46.5%
CCN(C(=O)c1cc2ccccc2oc1=O)c1ccccc1 0.2%
CN(Cc1ccccc1)C(=O)N[C@@H](Cc1ccccc1)C(=O)O 0.64%
COc1cccc(CCc2nnc(CCC(=O)NC(C)c3c(C)nn(C)c3C)o2)c1 (stereo unspecified) 0.66%
COc1ccc(OC)c(CN2CCN(C(=O)c3ccc(F)cc3)CC2)c1 2.45%
CC(C)Cc1nnc(NC(=O)CCC(=O)Nc2ccccc2F)s1 1.44%
Nc1ccc(-c2nc3ccc(N)cc3s2)cc1 -1.51%
Nc1ccc(-c2nc3ccc(C(=O)O)cc3s2)cc1 -1.01%
CCc1n(CC(O)COCC2CC=CCC2)c2ccccc2[n+]1C (stereo unspecified) 0.73%
O=C(NCc1ccc(F)cc1Cl)C1CCN(S(=O)(=O)N2CCCCC2)CC1 4.02%
Cc1ccc(S(=O)(=O)N(C)C)cc1NC(=O)COC(=O)CCC1CCCCC1 -0.99%
Cc1ccc(C)c(NC(=O)CN(C)C(=O)c2ccc(-c3cccc(C(F)(F)F)c3)o2)c1 0%
Clc1ccc(OCc2cn3ccccc3n2)c2ncccc12 4.9%
Cc1cccc2nc(COc3ccc4ccccc4c3Br)cn12 8.72%
CCn1c(CNS(=O)(=O)c2ccc(Br)cc2)n[nH]c1=S 0.55%
Cc1[nH]c2ccccc2c1/C=N/Nc1ccc([N+](=O)[O-])cc1S(=O)(=O)Nc1ccc(Cl)cc1 1.27%
Cc1[nH]c2ccccc2c1/C=N/NC(=O)c1cccc([N+](=O)[O-])c1 1.07%
C=CCc1cc(Cl)ccc1OCCCNC(C)CC (stereo unspecified) 0.05%
CSc1ccc(/C=C(/NC(=O)c2ccc(C)cc2)C(=O)Nc2cccc(C)c2)cc1 2.91%
COc1ccc(OCc2cccc(C(=O)O)c2)cc1 0.64%
O=C(O)c1cccc(COc2ccccc2Cl)c1 1.88%
COc1cc(CO)ccc1Oc1nc2ccccc2n2cnnc12 2.05%
O=C1c2cccnc2C(Nc2ccc(F)c(Cl)c2)N1Cc1cccs1 (stereo unspecified) 18%
Cc1ccc(NC2c3ncccc3C(=O)N2Cc2cccs2)cc1C (stereo unspecified) 13.8%
Cc1ccc(NC2c3ncccc3C(=O)N2Cc2cccs2)cc1 (stereo unspecified) 8.2%
O=C1c2cccnc2C(Nc2ccc(Cl)cc2)N1Cc1cccs1 (stereo unspecified) 46.8%
CCOC(=O)CNC(=O)c1ccc2[nH]c3ccccc3c2c1 2.11%
CCCn1c(SCC(=O)c2cc(OC)ccc2OC)nnc1-c1ccco1 1.5%
CCOc1ccc(C(c2c(O)nc(SC)[nH]c2=O)c2c(O)nc(SC)[nH]c2=O)cc1 1.1%
CCOC(=O)Cc1csc(NC(=O)C(NC(=O)C2CCCCC2)C(C)C)n1 (stereo unspecified) 3.52%
COc1ccccc1Nc1nc(-c2cccnc2)cs1 7.69%
O=[N+]([O-])c1cccc(-c2csc(Nc3ccccc3)n2)c1 0.52%
